Pf growth 96h – Primary qHTS for delayed death inhibitors of the malarial parasite plastid, 96 hour incubation. P. falciparum luciferase reporter growth, 96 h. 6.9% of 320,000 active. Potency, µM (doses to about 28.7 µM), for the others: at the highest dose activity change, negative = inhibition, usual class: inhibitors; further: potency means the concentration at half of the fitted maximal effect; on the % scale 0 is the no-effect control and ±100 the full control effect
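Delayed-death screen, second-generation endpoint: infected erythrocytes, 2% hematocrit, 0.05% parasitemia final; 96 hours at 37 C, 5% CO2; luciferase detection reagent; luminescence decrease equals reduced growth.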
Pf growth 48h – Primary qHTS for delayed death inhibitors of the malarial parasite plastid, 48 hour incubation; P. falciparum luciferase growth in erythrocytes, 48 h; Potency, µM (series often up to 28.7 µM), without a hit: at the highest dose activity change, negative = inhibition, most hits filed as inhibitors; 5.9% of 310,000 active; further: potency means the concentration at half of the fitted maximal effect; on the % scale 0 is the no-effect control and ±100 the full control effect
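Erythrocytes infected with P. falciparum carrying an integrated firefly luciferase reporter (2% hematocrit, 0.1% parasitemia final) were exposed to compounds in RPMI 1640 with 0.5% Albumax at 37 C, 5% CO2. Growth inhibition was scored as reduced luminescence.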
Cycloheximide cs – Cycloheximide Counterscreen for Small Molecule Inhibitors of Shiga Toxin | cell reporter, cycloheximide protein synthesis inhibition counterscreen | max response, % | 12% of 300,000 active | AID 2314, 2010; in the data active means max response mostly above about 13%, no sharp cut-off; inactive means mostly below about 14%; further: read at 38.3 µM for the half of the compounds with a filed dose; 0% is about no effect
NS1 inh – qHTS Assay for Inhibitors of Influenza NS1 Protein Function; Potency, µM (doses to about 46.1 µM), for inactives: top-dose activity, positive = more growth; 0.4% of 270,000 active; calls by dose curve; further: potency means the concentration at half of the fitted maximal effect; actives are rising curves; nearly all actives have a fitted effect of over 50% in size
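OD600 was taken as the measure of yeast growth restored by compound in an NS1-expressing S. cerevisiae strain. Cells had been washed out of glucose medium and diluted 1:100 into galactose -URA medium, pH 6.0.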
SARS PLpro yeast-1 – qHTS of Yeast-based Assay for SARS-CoV PLP; S. cerevisiae expressing SARS-CoV PLpro, growth rescue; Potency, µM (doses to about 32.9 µM), inactives show at the highest dose activity, positive = growth rescue, actives largely listed as activators; 0.19% of 330,000 active; AID 485353, 2010; calls by dose curve; further: potency means the concentration at half of the fitted maximal effect; 0% is about no effect; nearly all actives have a fitted effect of over 55% in size
Shiga inhibitor – A qHTS for Small Molecule Inhibitors of Shiga Toxin; Vero cells, Shiga toxin protein synthesis inhibition reporter; inhibition, % at 38.7 µM; 9.2% of 290,000 active; in the data active means inhibition mostly above about 28%, no sharp cut-off; inactive means mostly below about 43%; further: 0% is about no effect
SARS PLpro yeast-2 – qHTS of Yeast-based Assay for SARS-CoV PLP: Hit Validation; shares compounds with SARS PLpro yeast-1; calls only; 19% of 1,000 active; AID 652038, 2013; yeast expressing SARS-CoV PLpro, growth phenotype rescue; call rule not given here
* hit, by the source's call; i = inactive; u = inconclusive; x = not tested or not shown; + = active, no number; [ ] = dose if it differs, or a comment. Not all results are given here. Unless noted, the call rests on the fitted dose curve; in most records, active means well fitted inhibition curve with a large enough effect; inconclusive means small, poorly fitted or top-dose-only effect, or another doubt; inactive means no such curve, though single readings can be large or run the other way.

SMILES	Pf growth 96h	Pf growth 48h	Cycloheximide cs	NS1 inh	SARS PLpro yeast-1	Shiga inhibitor	SARS PLpro yeast-2
COc1ccc(NC(=O)N(C)C[C@H]2Oc3c(NC(=O)C4CC4)cccc3C(=O)N([C@H](C)CO)C[C@@H]2C)cc1	x	x	x	x	u	x	i
Clc1ccc(CNCCC2=CCCCC2)cc1	18.0%	x	13.3	2.2%	-3.7%	-0.3	x
Oc1c(CN2CCOCC2)cc(COCc2ccccc2)c2cccnc12	30.5%	2.62µM*	27.5*	-82.7%	x	26.2	+
C/C(=N\NC(=O)c1cc(-c2cccnc2)nc2ccccc12)c1ccccc1O	u	6.57µM*	11.4*	9.7%	10µM*	16.5	+
COc1cccc(-c2nc(CS(=O)(=O)CC(=O)NCc3ccc4c(c3)OCO4)c(C)o2)c1	u	-11.1%	0.7	9.7%	28.7%	-16.0	x
CC1CC(C)(C)NC(=S)N1CC(=O)N(C)Cc1ccccc1 (stereo not drawn)	-13.2%	-20.3%	-3.3	0.4%	u	-9.5	i
CCOCCCNc1ccc(N2C(=O)C3CCCCC3C2=O)cc1[N+](=O)[O-] (stereo not drawn)	-47.1%	-1.4%	17.2	x	-0.9%	32.0	x
CCNC(=S)Nc1ccc(C)c(S(=O)(=O)Nc2ccccc2OC)c1	5.3%	-5.0%	-0.6	3.2%	0.1%	-5.5	x
Cc1cc(C)n(-c2ccc(NC(=O)C3CCCCN3C(=O)c3occc3C)cc2)n1 (stereo not drawn)	5.8%	-14.7%	-5.8	1.1%	-2.6%	-17.5	x
Cc1ccc(/C=N/Nc2nc3ccccc3[nH]2)s1	u	u	45.4*	-15.3%	2.82µM*	+	i
CC(OC(=O)CNC(=O)c1ccccc1)C(=O)Nc1ccc(S(=O)(=O)N2CCOCC2)cc1 (stereo not drawn)	0.1%	5.8%	x	x	u	x	i
CC(=O)CSc1nnc(-c2ccncc2)n1C	-22.2%	x	-3.5	1.2%	u	-12.9	i
COc1cccc(N=CC2=C(O)CC(C)(C)CC2=O)c1	-8.0%	-6.7%	12.9*	29.6%	x	23.9	i
CCCCn1c(N)c(N(CC)C(=O)c2cc(S(=O)(=O)N3CCCCCC3)ccc2OC)c(=O)[nH]c1=O	-8.4%	0.0%	x	x	u	x	i
COc1ccc([C@@H]2CC=C(C(=O)O)[C@H](c3ccccc3)N2S(=O)(=O)c2ccc(C)cc2)cc1OC	u	u	x	x	-1.2%	x	x
CCCCCC(=O)Nc1ccc(Cc2ccncc2)cc1	11.7µM*	-18.5%	10.7	-15.6%	12.6µM*	23.1	i
O=C(/C=C/c1ccc(O)c([N+](=O)[O-])c1)c1ccc2ccccc2c1	u	u	-3.0	1.8%	-1.2%	5.9	x
CN(CC(=O)Nc1c(Cl)cccc1Cl)C(=O)c1cc(S(=O)(=O)N(C)C)ccc1N1CCCC1	u	u	x	x	u	x	i
COC(=O)Nc1ccc(S(=O)(=O)Nc2ccc(O)cc2)cc1	45.4%	u	-4.9	10.6%	u	-4.1	i
Cc1[nH]n(-c2cccc3ccccc23)c(=O)c1/C=N/NC(=O)c1cccc([N+](=O)[O-])c1	46.6%	u	-2.0	u	u	15.8	+
CCCCn1cc[n+](C)c1	x	x	-6.3	x	x	5.2	x
C=CCN(C(=O)CSc1nnnn1C)c1nc(-c2ccccc2)cs1	78.1%	36.5%	x	x	-0.5%	x	x
Oc1c(C(Nc2ccccn2)c2cccnc2)cc(Cl)c2cccnc12 (stereo not drawn)	90.2%	4.65µM*	-1.6	-55.5%	2.51µM*	16.7	i
Cc1cc(NC(=O)CSc2nc(C)c(C)c(=O)[nH]2)no1	19.8%	-7.4%	x	x	-2.0%	x	x
CCN1C(=O)c2cccc3c(S(=O)(=O)Nc4ccccc4OC)ccc1c23	310.1%	u	-2.6	-0.5%	u	-7.0	i
SMILES	Pf growth 96h	Pf growth 48h	Cycloheximide cs	NS1 inh	SARS PLpro yeast-1	Shiga inhibitor	SARS PLpro yeast-2
C/[N+]([O-])=C/c1c(OCc2ccccc2)ccc2ccccc12	14.0%	-6.7%[0.00184 µM]	3.9	-9.5%	0.7%	32.0	x
NC(=O)c1ccc(NC(=O)COC(=O)/C=C/c2cn(-c3ccccc3)nc2-c2cccnc2)cc1	3.9%	-18.4%	-2.6	13.8%	u	-10.5	i
COc1cc([N+](=O)[O-])cc(/C=N/NC(=O)C(C)Nc2cccc3ccccc23)c1O (stereo not drawn)	36.0%	u	-1.7	4.5%	10µM*	-14.6	u
CC(C)CC(=O)Nc1ccc(S(=O)(=O)NCc2ccco2)cc1	x	8.7%	6.6	0.0%	-2.3%	40.3	x
COc1ccc(S(=O)(=O)Nc2ccc(Oc3ccsc3C(=O)O)cc2)cc1	-3.4%	x	1.6	2.7%	3.6%	-7.6	x
CC(C)C(=O)Nc1cccc(C(=O)Nc2nncs2)c1	14.9%	5.2%	1.4	6.9%	4.6%	21.0	x
O=C(Nc1ccc2ccccc2c1)c1ccc2[nH]c(=O)c(=O)[nH]c2c1	-11.2%	-17.8%[0.00184 µM]	3.9	8.3%	-0.8%	15.3	x
COc1cc(N/N=C/c2ccccc2O)ncn1	u	u	28.3*	-5.4%	8.91µM*	33.2*	u
CC(Sc1n[nH]c(-c2ccccc2F)n1)C(=O)Nc1ccc(S(N)(=O)=O)cc1 (stereo not drawn)	u	u	x	x	u	x	i
Fc1ccc(Sc2cc(Cl)c(-c3ccccc3)nn2)cc1	u	u	-2.0	-50.8%	-8.4%	-13.0	x
COCCN=C1NN=C(c2ccc(NC(C)=O)cc2)CS1	u	u	-2.8	4.2%	13.7%	1.2	x
Cc1cccc(NC(=O)Cn2cnc3c(oc4nc5c(cc43)COC(C)(C)C5)c2=O)c1	0.0%	-0.1%	12.7	-4.8%	12.6µM*	24.7	i

Source: PubChem BioAssay
